Source: PubChem BioAssay (Tox21)
Records with an inconclusive call do not appear. The source made the active and inactive calls. Unless noted, calls follow the shape of the dose curve; as a rule, active = well fitted curve in the direction sought with a large enough effect in the repeat runs; inconclusive = weak or mixed curves; inactive = no such curve, though single readings can be large; an effect the other way counts as inactive or inconclusive.

Key:
[1] = biological target: Androgen receptor (Homo sapiens) (UniProt P10275); test: qHTS assay to identify small molecule antagonists of the androgen receptor (AR) signaling pathway using the MDA cell line in the presence of 0.5 nM R1881 (AID 1259243); also: potency is read from the fitted curve at half-maximal effect; nearly all actives have a fitted effect of over 50% in size
Method in brief: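 Steps: seed MDA-kb2 cells, incubate 5 hr at 37C; pin-transfer compounds in DMSO; add R1881 to 0.5 nM final; incubate 16 hr; add ONE-Glo, wait 30 min at room temperature; read luminescence.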

[2] = qHTS assay to identify small molecule HDAC inhibitors (AID 1259364); also: top concentration of the series differs between compounds; % is scaled to controls: 0 for no effect and ±100 for the full control effect; nearly all actives have a fitted effect of over 45% in size
Method in brief: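 Homogeneous cell-based luminescent assay of endogenous class I/II HDAC activity; HCT-116 cells, 2 h compound exposure, 30 min HDAC-Glo development at RT.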

[3] = qHTS assay to identify small molecule HDAC inhibitors - cell viability counter screen (AID 1259365); also: series mostly up to about 92 µM; % is scaled to controls: 0 for no effect and ±100 for the full control effect; nearly all actives have a fitted effect of over 50% in size
Method in brief: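 Viability readout: CellTiter-Glo luminescence. Wild-type HCT-116 cells, 2hr compound treatment following overnight attachment at 37 C.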

[4] = qHTS assay to identify small molecule antagonists of the sonic hedgehog signaling (Shh) pathway - cell viability counter screen (AID 1259367); also: % is scaled to controls: 0 for no effect and ±100 for the full control effect; nearly all actives have a fitted effect of over 55% in size
Method in brief: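 Cells: 3T3 Gli1-Luc, 2,000/well, 4 hr pre-incubation. Compounds in DMSO, then conditioned medium. Incubation 24 hr, 37C, 5% CO2. CellTiter-Fluor at 23 hr, 1 hr, fluorescence.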

[5] = qHTS assay to identify small molecule agonists of the sonic hedgehog signaling (Shh) pathway (AID 1259368; calls by dose curve;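 also: NIH/3T3-derived 3T3Gli1-Luc cells carrying a stable Gli1-driven firefly luciferase reporter; series mostly up to about 92 µM; % is scaled to controls: 0 for no effect and ±100 for the full control effect; nearly all actives have a fitted effect of over 15% in size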)
Method in brief: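 Steps: seed 3T3 Gli1-Luc cells, incubate 4 hr at 37 C, pin-transfer compounds in DMSO alongside a positive control, incubate 24 hr, add luciferase detection reagent, wait 30 min at room temperature, read luminescence.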

[6] = qHTS assay to identify small molecule antagonists of the sonic hedgehog signaling (Shh) pathway (AID 1259369; calls by dose curve; also: nearly all actives have a fitted effect of over 45% in size; also: potency is read from the fitted curve at half-maximal effect; as to activity change, negative = inhibition: % is scaled to controls: 0 for no effect and ±100 for the full control effect)
Method in brief: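 Inhibition of Shh signalling is measured as reduced Gli1-response-element firefly luciferase output in an NIH/3T3-derived stable reporter clone stimulated with conditioned medium for 24hr.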

[7] = biological target: Estrogen receptor beta (Homo sapiens) (UniProt Q92731); test: qHTS assay to identify small molecule agonists of the estrogen receptor beta (ER-beta) signaling pathway (AID 1259377; active = well fitted activation curve with a large enough effect in the signal ratio in the repeat runs, not every such curve was filed as active; the % refers to the signal ratio; also: % is scaled to controls: 0 for no effect and ±100 for the full control effect)
Method in brief: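 A UAS-controlled beta-lactamase reporter in ER-beta-UAS-bla HEK293T cells reports receptor activation. Compounds act for 16 hr at 37C in 2% charcoal-stripped serum, and a FRET substrate is read by fluorescence after 2 hours.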

[8] = biological target: Estrogen receptor (Homo sapiens) (UniProt P03372); test: qHTS assay to identify small molecule antagonists of the estrogen receptor alpha (ER-alpha) signaling pathway using the BG1 cell line in the presence of 0.1 nM 17-beta-estradiol (AID 1259244); also: % is scaled to controls: 0 for no effect and ±100 for the full control effect; nearly all actives have a fitted effect of over 50% in size
Method in brief: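 After 5 days in hormone-depleted medium (charcoal-stripped serum, no phenol red), VM7Luc4E2 cells were seeded, incubated 24 h, then co-treated with compound and 0.1 nM (final) estradiol for 22 h before luminescence detection.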

[9] = qHTS assay to identify small molecule phospholipidosis (PLD) inducers (AID 1259344; active = well fitted curve in the direction sought with a large enough effect; an effect the other way counts as inactive or inconclusive; also: % is scaled to controls: 0 for no effect and ±100 for the full control effect)
Method in brief: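 Phospholipidosis is scored by imaging LipidTOX-stained pits in HepG2 cells exposed to compound for 24 h at 37 C; pit counts and integrated intensities per well and per cell serve as outputs.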

[10] = qHTS assay to identify small molecule agonists of the sonic hedgehog signaling (Shh) pathway - cell viability counter screen (AID 1259366); also: % is scaled to controls: 0 for no effect and ±100 for the full control effect; nearly all actives have a fitted effect of over 50% in size
Method in brief: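 Viability measured fluorometrically (CellTiter-Fluor, 1hr, 37C) in 3T3 Gli1-Luc reporter cells after 23hr compound exposure within a 24hr incubation at 37C/5% CO2.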

Chain of Estrogen receptor (Homo sapiens) (P03372 whole entry, looked up): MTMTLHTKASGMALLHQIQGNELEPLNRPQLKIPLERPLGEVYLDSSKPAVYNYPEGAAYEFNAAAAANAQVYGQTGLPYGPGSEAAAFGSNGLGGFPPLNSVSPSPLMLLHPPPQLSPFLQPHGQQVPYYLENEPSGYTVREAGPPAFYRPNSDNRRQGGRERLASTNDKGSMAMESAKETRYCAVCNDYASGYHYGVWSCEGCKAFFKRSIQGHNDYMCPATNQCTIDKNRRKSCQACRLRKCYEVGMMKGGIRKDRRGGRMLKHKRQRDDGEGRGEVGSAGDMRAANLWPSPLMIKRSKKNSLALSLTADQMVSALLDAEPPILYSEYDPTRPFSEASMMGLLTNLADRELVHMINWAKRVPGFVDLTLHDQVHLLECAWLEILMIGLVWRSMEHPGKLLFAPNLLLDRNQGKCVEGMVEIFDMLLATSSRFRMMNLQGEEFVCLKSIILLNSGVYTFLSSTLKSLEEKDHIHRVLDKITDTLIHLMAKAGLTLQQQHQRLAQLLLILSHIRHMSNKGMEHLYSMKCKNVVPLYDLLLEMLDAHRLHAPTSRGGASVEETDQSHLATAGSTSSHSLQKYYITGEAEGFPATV
Chain of Estrogen receptor beta (Homo sapiens) (Q92731 whole entry, looked up): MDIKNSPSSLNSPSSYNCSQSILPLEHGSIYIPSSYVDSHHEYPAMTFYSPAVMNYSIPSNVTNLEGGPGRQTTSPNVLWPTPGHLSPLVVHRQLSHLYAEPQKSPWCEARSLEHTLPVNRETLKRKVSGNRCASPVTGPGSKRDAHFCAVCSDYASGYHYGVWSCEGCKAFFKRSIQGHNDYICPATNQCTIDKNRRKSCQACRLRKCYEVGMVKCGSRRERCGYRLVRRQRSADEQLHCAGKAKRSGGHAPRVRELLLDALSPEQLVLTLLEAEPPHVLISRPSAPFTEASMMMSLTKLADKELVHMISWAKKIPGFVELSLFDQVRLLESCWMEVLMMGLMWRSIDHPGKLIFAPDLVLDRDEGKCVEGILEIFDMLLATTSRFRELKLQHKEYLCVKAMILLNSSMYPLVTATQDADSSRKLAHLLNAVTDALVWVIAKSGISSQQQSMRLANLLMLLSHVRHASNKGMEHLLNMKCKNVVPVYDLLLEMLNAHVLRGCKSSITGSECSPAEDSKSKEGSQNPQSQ
Chain of Androgen receptor (Homo sapiens) (P10275 whole entry, looked up): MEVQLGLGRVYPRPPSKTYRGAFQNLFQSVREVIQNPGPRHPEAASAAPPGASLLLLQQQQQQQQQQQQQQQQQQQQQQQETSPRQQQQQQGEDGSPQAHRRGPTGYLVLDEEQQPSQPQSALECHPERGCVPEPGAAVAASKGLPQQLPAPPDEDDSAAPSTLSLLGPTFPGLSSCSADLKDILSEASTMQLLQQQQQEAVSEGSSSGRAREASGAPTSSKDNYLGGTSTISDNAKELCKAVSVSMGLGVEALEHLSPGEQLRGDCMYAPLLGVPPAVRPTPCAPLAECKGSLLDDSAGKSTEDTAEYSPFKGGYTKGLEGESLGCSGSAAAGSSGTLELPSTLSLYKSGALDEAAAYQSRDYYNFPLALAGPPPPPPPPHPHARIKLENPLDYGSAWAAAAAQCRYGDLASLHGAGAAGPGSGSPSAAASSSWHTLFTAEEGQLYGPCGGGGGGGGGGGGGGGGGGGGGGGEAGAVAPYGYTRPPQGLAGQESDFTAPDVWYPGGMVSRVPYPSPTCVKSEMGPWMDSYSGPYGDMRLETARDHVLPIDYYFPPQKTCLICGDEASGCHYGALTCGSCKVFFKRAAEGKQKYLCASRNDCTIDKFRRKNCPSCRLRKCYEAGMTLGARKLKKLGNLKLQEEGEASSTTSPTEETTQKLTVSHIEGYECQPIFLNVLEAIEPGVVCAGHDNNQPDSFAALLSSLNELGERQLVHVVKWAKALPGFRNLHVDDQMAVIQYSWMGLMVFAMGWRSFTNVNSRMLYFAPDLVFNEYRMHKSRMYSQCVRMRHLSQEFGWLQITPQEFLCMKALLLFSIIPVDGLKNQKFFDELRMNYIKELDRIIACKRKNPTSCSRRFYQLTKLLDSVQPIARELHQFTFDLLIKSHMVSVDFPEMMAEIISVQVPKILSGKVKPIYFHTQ

CCN(Cc1ccccc1)c1ccccc1
inactive: Potency [2] | outcome [3] | Potency [4] | outcome [5] | Potency [7]
active: Potency [1] 53.8 µM | Potency [6] 48 µM

Cc1cccc(C)c1NC(=O)CC12CCCN1CCC2
inactive: outcome [8] | outcome [9] | Potency [2] | outcome [3] | Potency [10] | Potency [4] | outcome [5] | Potency [6] | Potency [7]

CC[C@H]1OC(=O)[C@H](C)[C@@H](O[C@H]2C[C@@](C)(OC)[C@@H](O)[C@H](C)O2)[C@H](C)[C@@H](O[C@@H]2O[C@H](C)C[C@H](N(C)C)[C@H]2O)[C@](C)(OC)C[C@@H](C)C(=O)[C@H](C)[C@@H](O)[C@]1(C)O
inactive: outcome [8] | outcome [9] | Potency [2] | outcome [3] | Potency [4] | outcome [5]

[O-][n+]1cccc(CO)c1
inactive: outcome [8] | outcome [9] | Potency [2] | outcome [3] | Potency [10] | Potency [4] | outcome [5] | Potency [6] | Potency [7]

CC(N)C12CC3CC(CC(C3)C1)C2 (configuration not stated)
inactive: outcome [8] | outcome [9] | Potency [2] | outcome [3] | Potency [10] | Potency [4] | outcome [5] | Potency [6] | Potency [7]

CC1=NS(=O)(=O)c2cc(Cl)ccc2N1
inactive: outcome [8] | outcome [9] | Potency [2] | outcome [3] | Potency [10] | Potency [4] | outcome [5] | Potency [6]

CO/N=C(\C(=O)N[C@@H]1C(=O)N2C(C(=O)O)=C(CSc3nc(=O)c(O)nn3C)CS[C@H]12)c1csc(N)n1
inactive: outcome [8] | outcome [9] | Potency [2] | outcome [3] | Potency [10] | Potency [4] | outcome [5] | Potency [6]

O=C(CO)[C@@H](O)[C@H](O)[C@H](O)CO
inactive: outcome [8] | outcome [9] | Potency [2] | outcome [3] | Potency [10] | Potency [4] | outcome [5] | Potency [6] | Potency [7]

CCC(C(=O)NC(=O)NC(C)=O)c1ccccc1 (configuration not stated)
inactive: outcome [8] | PLD induction [9] -2.71% [at 7.66 µM] | Potency [2] | outcome [3] | Potency [10] | Potency [4] | outcome [5] | Potency [6]

CN1[C@@H]2CC[C@H]1CC(OC(=O)C(O)c1ccccc1)C2 (some centres not stated)
inactive: outcome [8] | outcome [9] | Potency [2] | outcome [3] | Potency [10] | Potency [4] | outcome [5] | Potency [6]

CCOc1ccc2nc(S(N)(=O)=O)sc2c1
inactive: outcome [8] | outcome [9] | Potency [2] | outcome [3] | Potency [10] | Potency [4] | outcome [5] | Potency [6]

N[C@H](C(=O)O)[C@@H](O)c1ccc(O)c(O)c1
inactive: outcome [8] | outcome [9] | Potency [2] | outcome [3] | Potency [10] | Potency [4] | outcome [5] | Potency [6] | Potency [7]

Nc1ccn([C@@H]2O[C@H](CO)[C@@H](O)C2(F)F)c(=O)n1
inactive: outcome [8] | outcome [9] | Potency [2] | outcome [3] | Potency [10] | Potency [4] | outcome [5] | Potency [6] | Potency [7]

C[C@@H]1C[C@H]2[C@@H]3C[C@H](F)C4=CC(=O)C(Cl)=C[C@]4(C)[C@@]3(F)[C@@H](O)C[C@]2(C)[C@@]1(O)C(=O)CO
active: Potency [6] 18.8 µM
inactive: outcome [8] | outcome [9] | Potency [2] | outcome [3] | Potency [10] | Potency [4] | outcome [5]

C[N+]1(C)[C@@H]2CC(OC(=O)[C@H](CO)c3ccccc3)C[C@H]1[C@@H]1O[C@@H]12 (some centres not stated)
inactive: outcome [8] | outcome [9] | Potency [2] | Potency [10] | Potency [4] | outcome [5] | Potency [6]

CC(C)(C)C(=O)Oc1ccc(S(=O)(=O)Nc2ccccc2C(=O)NCC(=O)O)cc1
inactive: outcome [8] | outcome [9] | Potency [2] | outcome [3] | Potency [10] | Potency [4] | outcome [5] | Potency [6]

O=C(CO)[C@@H](O)[C@H](O)[C@@H](O)CO
inactive: outcome [8] | outcome [9] | Potency [2] | outcome [3] | Potency [10] | Potency [4] | outcome [5] | Potency [6] | Potency [7]

Cc1ccc(C(=O)Nc2ccc(S(=O)(=O)O)c3cc(S(=O)(=O)O)cc(S(=O)(=O)O)c23)cc1NC(=O)c1cccc(NC(=O)Nc2cccc(C(=O)Nc3cc(C(=O)Nc4ccc(S(=O)(=O)O)c5cc(S(=O)(=O)O)cc(S(=O)(=O)O)c45)ccc3C)c2)c1
inactive: outcome [8] | outcome [9] | Potency [2] | Potency [10] | Potency [4] | outcome [5] | Potency [6]

O=C(O)c1cn(C2CC2)c2cc(N3CCNCC3)c(F)cc2c1=O
inactive: outcome [8] | outcome [9] | Potency [2] | outcome [3] | Potency [10] | Potency [4] | outcome [5] | Potency [6]

CN(C)C(=O)Oc1ccc[n+](C)c1
inactive: outcome [8] | outcome [9] | Potency [2] | Potency [10] | Potency [4] | outcome [5] | Potency [6]

C[N+](C)(C)CCCCCCCCCC[N+](C)(C)C
inactive: outcome [8] | outcome [9] | Potency [2] | outcome [3] | Potency [10] | Potency [4] | outcome [5] | Potency [6]

Cc1ccnc(NS(=O)(=O)c2ccc(N)cc2)n1
inactive: outcome [8] | outcome [9] | Potency [2] | Potency [10] | Potency [4] | outcome [5] | Potency [6]

N[C@@H](CCC(=O)O)C(=O)O
inactive: outcome [8] | outcome [9] | Potency [2] | outcome [3] | Potency [10] | Potency [4] | outcome [5] | Potency [6]

CC(=O)Oc1cccc(C)c1
inactive: outcome [8] | outcome [9] | Potency [2] | outcome [3] | Potency [10] | Potency [4] | outcome [5] | Potency [6]

CCCCCCCCCCOc1cc2c(=O)c(C(=O)OCC)c[nH]c2cc1OCC
inactive: activity change, negative = inhibition [8] -1.66% [at 8.39 µM] | outcome [9] | activity change, negative = inhibition [2] 0.14% [at 8.39 µM] | viability change, negative = cytotoxic [10] 2.95% [at 8.39 µM] | viability change, negative = cytotoxic [4] 5.79% [at 8.39 µM] | activity change [5] -0.042% [at 8.39 µM] | activity change, negative = inhibition [6] 27.8% [at 8.39 µM] | activation [7] -0.652% [at 8.39 µM]

CC1=CCC(O)(C(C)C)CC1 (configuration not stated)
inactive: outcome [8] | Potency [2] | outcome [3] | Potency [10] | Potency [4] | outcome [5] | Potency [6]
